Measured values as given in PubChem BioAssay (NCATS).
Inconclusive results are not listed. Active and inactive are the calls of the source. Calls follow the shape of the dose curve; as a rule, active = well fitted curve in either direction with a large enough effect (not every such curve was filed as active); inconclusive = small, poorly fitted or top-dose-only effect, or another doubt; inactive = flat fitted curve, though single readings scatter.

What follows are compounds tested against Mitogen-activated protein kinase 10 (Mus musculus) (UniProt Q61831) (assay: JNK3 AlphaScreen Assay (AID 530;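 also: kinase came from lysate of stimulated human HepG2 cells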)). Settings: JNK3 lysate, c-Jun phosphorylation; series mostly up to 25.6 µM; activity change, negative = inhibition: at the top concentration.
Text: NIH Chemical Genomics Center [NCGC]
NIH Molecular Libraries Screening Centers Network [MLSCN]
The c-jun N-terminal kinase (JNK) family are serine/threonine protein kinases that phosphorylate c-jun, a component of the transcription factor […] (AP-1). JNK kinases are members of the mitogen-activated protein kinase family including the extracellular regulated kinases and p38 kinases. Three JNK genes (JNK 1, 2, and 3) have been identified in humans so far. JNK1 and JNK2 have a broad distribution and JNK3 is primarily found in neuronal tissues and cardiac myocytes.
JNK3 has been under consideration as a target for the treatment of neurodegenerative disorders. […] JNK pathway is also involved in pathological process in a mouse model of Parkinson's disease (Xia et al., 2001).
Given these potential tissue distributions and links to neuroprotection, JNK3 inhibitors should provide useful investigational tools to study the role of this kinase in several diseases including, arthritis, stroke, myocardial infarction, ischemic injury and Parkinson's disease.
A homogeneous AlphaScreen is developed to measure the activity of JNK3. AlphaScreen is a two bead-based proximity-dependent chemical energy transfer luminescent assay platform. The phosphorylation of a biotinylated c-jun substrate by JNK3 can be detected with an antibody raised against phosphorylated c-jun. This process brings streptavidin donor beads and Protein-A acceptor beads to within a proximity range of <200 nm, and subsequently lead a chemical luminescent reaction upon exciting donor beads with 680 nm laser excitation light. Inhibition of JNK3 activity by small molecules and subsequent decrease in the antibody binding to biotinylated c-jun could attenuate or abolish this chemical luminescent reaction.
Yang DD, Kuan CY, Whitmarsh AJ, Rincon M, Zheng TS, Davis RJ, Rakic P and Flavell RA (1997) Absence of excitotoxicity-induced apoptosis in the hippocampus of mice lacking the Jnk3 gene. Nature 389:865-870. [PMID: 9349820]
Herdegen T, Claret FX, Kallunki T, Martin-Villalba A, Winter C, Hunter T, and Karin M (1998) Lasting N-terminal phosphorylation of c-Jun and activation of c-Jun N-terminal kinases after neuronal injury. J.Neurosci. 18:5124-5135. [PMID: 9651196]
Xia XG, Harding T, Weller M, Bieneman A, Uney JB and Schulz JB (2001) Gene transfer of the JNK interacting protein-1 protects dopaminergic neurons in the MPTP model of Parkinson's disease. Proc.Natl.Acad.Sci.U.S.A. 98:10433-10438.
NCGC Assay Protocol Summary:
GST-cJun (1-79) (Stratagene, La Jolla CA, #205145) was biotnylated by PerkinElmer (PerkinElmer-BioSignalInc. Montreal, Canada) and was detectable by the streptavidin Donor beads. Anti-(phospho)cJun (Ser73) antibody was from UpState (Charlottesvilles, VA, #06-659). JNK3-containing lysates were generated from HepG2 cells and pre-activated by interleukin1-beta and tumor necrosis factor alpha. All reagents were stored at -20 C before using. Phosphorylated biotinylated-GST-cJun was recognized by Anti-(phospho)cJun (Ser73) antibody and this process brings acceptor and donor beads together. Therefore JNK3 phosphorylation of cJun can be measured by Alpha reading by EnVision (PerkinElmer, Boston, MA).
The composition of kinase buffer was (in mM) 20 tris- HCl (pH 7.6) 10 MgCl2, 1 DTT, and 0.1 Na3VO4 and 0.01% Tween-20. Beads were diluted in detection buffer containing (in mM) 20 tris-HCl (pH 7.7), 20 NaCl and 80 EDTA and 0.3% BSA. The assay was performed at room temperature. All compounds were screened as titrations from 0.6 nM to 46 uM final concentration. The assay was performed in 1536-well format (white solid bottom and untreated) as follows:
Sequence,Parameter,Value,Description
1,Reagent,3 uL,Biotin-GST-cJun, Anti-(phospho)cJun and pre-activated JNK3-containing lysates
2,Compound,23 nL,Final concentration was 0.6nM to 46uM
3,Time,15 minutes,Room Temperature
4,Reagent,1 uL,ATP final concentration 10uM
6,Reagent,0.5 uL,2ng/well bead mixture
[…]
% is scaled to controls: 0 for no effect and ±100 for the full control effect; potency is read from the fitted curve at half-maximal effect.

Activity change, negative = inhibition, inactive:
C=C1CC23C[C@H]4[C@@H]5[C@@]6(C)C[C@H](OC(=O)c7ccccc7)[C@@H](OC(C)=O)[C@]57[C@@H]2[C@@H](OC(C)=O)[C@H]1[C@@H](O)[C@H]3[C@H]7N4C6 6.99%
Fc1ccc(Nc2nc(-c3cccnc3)nc3ccccc23)cc1 -2.4% [at 57.1 µM]
CC[C@H](CO)NCCN[C@@H](CC)CO 0.484%
CC(=O)O[C@H]1C[C@H]2CC[C@@H]3[C@@H](CC[C@]4(C)[C@H](OC(C)=O)[C@H]([N+]5(C)CCCCC5)C[C@@H]34)[C@]2(C)C[C@H]1[N+]1(C)CCCCC1 -4%
CCC(=O)OCC(=O)[C@@]1(OC(=O)CC)[C@H](C)C[C@@H]2[C@H]3CCC4=CC(=O)C=C[C@]4(C)[C@]3(Cl)[C@@H](O)C[C@@]21C 3.8%
Cc1ccc(S(=O)(=O)NC(=O)NN2C[C@H]3CCC[C@@H]3C2)cc1 6.27%
C[C@@H]1[C@H](C)CC[C@@]2(C(=O)O)CC[C@]3(C)C(=CC[C@H]4[C@@]5(C)CC[C@@H](O)C(C)(C)[C@@H]5CC[C@@]43C)[C@@H]12 21%
C[C@H]1CS(=O)(=O)CCN1/N=C\c1ccc([N+](=O)[O-])o1 0.779%
CC(C)(CS)C(=O)N1CCC[C@H]1C(=O)O -3.45%
O=C(O)[C@@H](O)[C@@H](O)[C@@H](O[C@H]1O[C@@H](CO)[C@@H](O)[C@@H](O)[C@@H]1O)[C@@H](O)CO 2.92%
CO[C@H]1[C@H](O[C@H]2O[C@@H](C)[C@@H](O[C@@H]3C[C@](C)(O)[C@H](O)[C@H](C)O3)[C@@H](N(C)C)[C@@H]2O)[C@@H](CC=O)C[C@@H](C)[C@@H](O[C@H]2CC[C@H](N(C)C)[C@H](C)O2)/C=C\C=C/C[C@@H](C)OC(=O)C[C@H]1O 15.4%
CN(C)CCn1nnnc1SCC1=C(C(=O)O)N2C(=O)[C@@H](NC(=O)Cc3csc(N)n3)[C@@H]2SC1 -0.682%
CC(=O)O[C@]1(C(C)=O)CC[C@@H]2[C@@H]3C=C(C)C4=CC(=O)CC[C@@]4(C)[C@H]3CC[C@]21C 10.7%
C[C@@H]1O[C@H](O[C@@H]2[C@H](C)O[C@H](O[C@@H]3[C@H](C)O[C@H](O[C@H]4CC[C@]5(C)[C@@H](CC[C@@H]6[C@H]5C[C@@H](O)[C@]5(C)[C@@H](C7=CC(=O)OC7)CC[C@]65O)C4)C[C@@H]3O)C[C@@H]2O)C[C@H](O)[C@@H]1O -0.743%
CC(C)NC[C@H]1CCc2cc(CO)c([N+](=O)[O-])cc2N1 -0.933%
CC[C@]1(c2ccccc2)NC(=O)N(C)C1=O 9.24%
C[C@H](CCC(=O)O)[C@H]1CC[C@@H]2[C@H]3[C@@H](CC[C@@]21C)[C@]1(C)CC[C@H](O)C[C@@H]1C[C@@H]3O 10.8%
COc1cc(N)c(Cl)cc1C(=O)N[C@H]1CCN(CCCOc2ccc(F)cc2)C[C@H]1OC -6.78%
CC(C)(C)NC[C@H](O)COc1cccc2c1CCC(=O)N2 5.29%
Nc1nc(=S)c2ncn([C@H]3O[C@@H](CO)[C@@H](O)[C@@H]3O)c2[nH]1 -3.02%
CC1(C)S[C@@H]2[C@H](NC(=O)[C@@H](N)c3ccccc3)C(=O)N2[C@H]1C(=O)O[C@H]1OC(=O)c2ccccc21 -1.48%
C[N+]1(C)CC[C@@H](OC(=O)[C@@](O)(c2ccccc2)C2CCCC2)C1 -1.63%
CCCC[C@H](CC)CN1CN(C[C@@H](CC)CCCC)CC(C)(N)C1 -2.88%
NC[C@@H]1O[C@H](O[C@@H]2[C@H](O[C@@H]3O[C@H](CO)[C@@H](COC[C@H]4O[C@@H](CN)[C@@H](O)[C@@H](O)[C@@H]4N)[C@@H]3O)[C@@H](O)[C@@H](N)C[C@H]2N)[C@@H](N)[C@H](O)[C@@H]1O 2%
CC(=O)N[C@@H](CC(=O)O)C(=O)O 1.48%
N[C@H](Cc1cc(I)c(Oc2ccc(O)c(I)c2)c(I)c1)C(=O)O 2.97%
FC(F)(F)c1ccccc1-c1ccc2ncnc(NC3CCNCC3)c2c1 4.42% [at 57.1 µM]
C#C[C@@]1(O)CC[C@@H]2[C@@H]3CCC4=C(CCC(=O)C4)[C@H]3CC[C@]21C -0.695%
CS(=O)(=O)c1ccc([C@H](O)[C@H](CF)NC(=O)C(Cl)Cl)cc1 11.7%
O=C1CN(/N=C\c2ccc([N+](=O)[O-])o2)C(=O)N1 -1.14%
CC[C@H](C(=O)[C@H](C)[C@H](O)[C@H](C)CCc1ccc(C)c(O)c1C(=O)O)[C@H]1O[C@](CC)([C@@H]2CC[C@@](O)(CC)[C@H](C)O2)C[C@H]1C -4.4%
C=C(C)[C@H]1CC[C@]2(CO)CC[C@]3(C)[C@@H](CC[C@H]4[C@@]5(C)CC[C@@H](O)C(C)(C)[C@@H]5CC[C@@]43C)[C@H]12 -1.69%
CNC[C@H](O)[C@H](O)[C@H](O)[C@H](O)CO -2.5%
C[C@@H]1CCc2cc(F)cc3c(=O)c(C(=O)O)cn1c23 -2.89%
C[C@@H]1O[C@H](O[C@@H]2\C=C/C=C\C=C/C=C\C[C@H](C)OC(=O)/C=C\[C@H]3O[C@@H]3C[C@H](O)C[C@]3(O)C[C@@H](O)[C@@H](C(=O)O)[C@H](C2)O3)[C@@H](O)[C@H](N)[C@@H]1O (stereo in doubt) 3.37%
CC1=CC(=O)C2=C(C)CC[C@@H]3[C@@H](OC(=O)[C@H]3C)[C@H]12 2.76%
Cc1c(C)c2c(c(C)c1O)CC[C@@](C)(C(=O)O)O2 -4.99%
COc1cc(OC)c2c(c1Cl)O[C@@]1(C2=O)[C@H](C)CC(=O)C[C@@H]1OC 3.21%

Potency, active:
C=Cc1c(C)c2cc3nc(cc4[nH]c(cc5nc(cc1[nH]2)C(C)=C5CCC(=O)O)c(CCC(=O)OC)c4C)[C@@]1(C)C3=CC=C(C(=O)OC)[C@H]1C(=O)OC (tested in a mixture with another compound) 316 nM [activator]
O=C(O)CCCC[C@H]1SC[C@H]2NC(=O)N[C@@H]21 1.26 nM
